# Tested on: Plasmodium falciparum Sir2 (PF13_0152, Sir2A)
# Test: Plasmodium falciparum Sir2A binding compounds – biochemical, small-molecule microarray, 635 nm fluorescence, primary screen (AID 1098);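 also: score merges spot fluorescence intensity with its signal-to-noise ratio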
# Conditions: fluorescence 635 nm, higher = more signal
row,SMILES,composite z-score
1,C=CCN1C(=O)[C@@]2(Cc3ccccc3)N=C(c3ccc(OCCCO)cc3)O[C@H]2c2ccccc21,1.59
2,CC(=O)Nc1ccc([C@H]2[C@H](C)CC[C@H]3C(=O)N4[C@@H](CC[C@@H](C)[C@@H]4c4ccc(NC(C)=O)cc4)C(=O)N32)cc1,0.75
3,COc1cc2c(cc1OC)CN(C(=O)[C@@H]1[C@H]3C(=O)O[C@H](c4ccccc4)[C@H](c4ccccc4)N3[C@H](c3ccccc3OCCO)[C@@]13C(=O)Nc1ccccc13)CC2,1.6
4,CCOC(=O)C[C@H]1[C@H](OC(=O)Cc2ccc3c(c2)OCO3)[C@@H](NC(=O)c2ccc3ccccc3c2)c2cc(OCCCO)ccc2N1C(=O)Cc1ccc(OC)cc1,0.354
5,CO[C@@H]1COC(=O)[C@H](C)NC(=O)CC=C[C@@H](C)[C@H](OC)COC(=O)[C@H](C)NC(=O)CC=C[C@H]1C,0.343
6,CO[C@H]1COC(=O)CC=C[C@H](C)COC(=O)[C@@H](OCc2ccccc2)C=C[C@@H]1C,0.558
7,CCCC[C@@H]1C[C@H]1[C@@H](NC(=O)c1ccccc1)c1ccccc1C(F)(F)F,1.15
8,CO[C@@H]1COC(=O)[C@H](C)NC(=O)CC=C[C@@H](C)[C@H](NS(=O)(=O)c2ccc(C)cc2)COC(=O)CC=C[C@@H]1C,-0.876
9,CC(=O)NCCCC[C@@H]1NC(=O)[C@H]2C[C@@H](C(=O)NCCCCCCN(C)C)[C@@H](c3cccc(OCCO)c3)N2C1=O,1.5
10,NC(=O)NCC#Cc1ccc2c(c1)[C@]1(C(=O)N2)[C@H](c2ccccc2OCCO)N2[C@H](c3ccccc3)[C@H](c3ccccc3)OC(=O)[C@H]2[C@@H]1C(=O)N1CCN(c2ncccn2)CC1,0.722
11,C[C@]1(C(=O)NCc2ccccc2)c2ccccc2C(=O)N(Cc2cc(C(F)(F)F)cc(C(F)(F)F)c2)[C@H]1c1ccc(CO)cc1,0.643
12,C=C(COC)/C(=C/C[C@@H](OC(C)=O)c1cccc(OCCO)c1)c1cc(C(=O)OC)ccc1OC,0.695
13,COC(=O)[C@H]1[C@@H]2COc3ccccc3[C@H]2N[C@H]1C(=O)OC,0.0829
14,CCc1cccc(NC(=O)O[C@H]2[C@H](OC(=O)Nc3ccccc3)[C@@H](OC(=O)Nc3ccccc3)[C@@H](OC)O[C@@H]2CO)c1,1.35
15,C=CCN1C(=O)[C@]2(O[C@H](CCn3cc(CCO)nn3)[C@@H]([Si](C)(C)c3ccc(OC)cc3)[C@@H]2C)c2cc(NC(=O)c3ccc(OC)cc3)ccc21,0.799
16,C=C(COC)/C(=C/C[C@H](OC(C)=O)c1ccc(OCCO)cc1)c1cnc2ccccc2c1,-0.407
17,[N-]=[N+]=NCc1ccccc1C[C@]1(C(=O)N2CCCCC2)N=C(c2ccc(OCCCO)cc2)O[C@H]1c1ccccc1CN=[N+]=[N-],0.751
18,CO[C@H]1O[C@H](CO)[C@@H](OC(=O)Nc2ccccc2)[C@H](OC(=O)Nc2ccc3c(c2)OCO3)[C@@H]1OC(=O)Nc1ccc2c(c1)OCO2,1.51

row,SMILES,composite z-score
1,CCOC(=O)C1=C[C@@H](c2ccccc2)N(S(=O)(=O)c2ccc(C)cc2)[C@H]1c1ccc(F)cc1,0.873
2,CCCC=C(CCC)[C@@H](NC(=O)c1ccc(C(F)(F)F)cc1)c1ccccc1,0.658
3,COC(=O)C[C@H]1O[C@]2(C(=O)N(Cc3ccccc3)c3ccc(I)cc32)[C@@H](C)[C@@H]1[Si](C)(C)c1ccc(OC)cc1,-0.237
4,CCC(=O)[C@]12O[C@@]3([C@@H]4C(=O)OCC[C@@H]41)N(CC)C(C)=C(C(=O)OC)[C@@H](c1ccccc1)N3C2=O,-0.155
5,COCCOC(=O)N1C(=O)[C@@]2(c3cc(C#CC4=CCCCC4)ccc31)[C@H](c1ccc(O)cc1)N1[C@H](c3ccccc3)[C@H](c3ccccc3)OC(=O)[C@H]1[C@@H]2C(=O)N1CCCCCCC1,0.84
6,O=C(CS)NCCCCCNC(=O)[C@H]1C[C@H]2C(=O)N3CCC[C@H]3C(=O)N2[C@H]1c1ccc(O)cc1,0.203
7,CSCC[C@@H]1NC(=O)CC=C[C@@H](C)COC(=O)[C@H](CCSC)NC(=O)CC=C[C@@H](C)COC1=O,-0.191
8,COCCOC(=O)N1C(=O)[C@@]2(c3cc(C#CCNC(N)=O)ccc31)[C@H](C(=O)N1CCCCCCC1)[C@H]1C(=O)O[C@H](c3ccccc3)[C@H](c3ccccc3)N1[C@@H]2c1ccccc1OCCO,0.733
9,O=C1O[C@H](c2ccccc2)[C@H](c2ccccc2)N2[C@H]1[C@@H](C(=O)Nc1nc3ccccc3s1)[C@]1(C(=O)Nc3ccc(C#CC4(O)CCCCCC4)cc31)[C@H]2c1ccc(O)cc1,1.53
10,CC[C@H]1C2=C3C(CC[C@H]4C(OC)OC[C@](C)([C@@H]34)N(C(=O)OC(C)(C)C)C2)C(CO)C1CO (stereo partly specified),0.593
11,CC(C)(C)OC(=O)CC[C@@]1(C(=O)NCc2ccccc2)N=C(c2ccc(OCCCO)cc2)O[C@@H]1c1ccccc1,1.64
12,CC(C)[Si](OCC[C@H]1O[C@]2(C(=O)N(Cc3ccccc3)c3ccccc32)[C@@H](C)[C@@H]1[Si](C)(C)O)(C(C)C)C(C)C,0.54
13,C[C@H]1COC(=O)[C@H](Cc2ccccc2)NC(=O)[C@@H](C)COC(=O)[C@H](Cc2ccccc2)NC1=O,0.692
14,COc1ccc([Si](C)(C)[C@H]2[C@H](CC(=O)N3Cc4ccccc4C[C@H]3CO)O[C@@]3(C(=O)N(Cc4cccc(N5CCOC5=O)c4)c4ccccc43)[C@@H]2C)cc1,1.1
15,CO[C@H]1COC(=O)[C@@H](OCc2ccccc2)C=C[C@H](C)[C@@H](OC)COC(=O)[C@H](OCc2ccccc2)C=C[C@@H]1C,-0.0155
16,C=C(COC)C(=O)CC[C@H](OC(=O)c1ccccc1-c1ccccc1C(=O)O)c1cccc(OCCO)c1,1.74
17,Cc1ccc(S[C@]2(C(=O)O)CC(=O)N(Cc3ccccc3)[C@@H]2c2ccc(CO)cc2)cc1,-0.844
18,O=C(O)[C@@H]1Cc2c([nH]c3ccccc23)[C@@H](c2ccccc2)N1,0.0269

# From PubChem BioAssay
